# Inconclusive results are not listed. Values without a mark were called inactive. Active and inactive are the calls of the source. Calls come from the whole dose curve; as a rule, active = well fitted cell-killing curve with a large enough effect; inconclusive = small, poorly fitted or top-dose-only effect, or effect the other way; inactive = no such curve, though single readings can be large or run the other way.
# Test: Quantitative High-Throughput drug screen in 47 multiple myeloma cell lines against the NCATS MIPE library collection: PE2_PLB cell viability assay (AID 1919869); note: nearly all actives have a fitted effect of over 35% in size
# Details: PE2_PLB myeloma cells viability, ATP luminescence, 48 h; series mostly up to 45.8 µM; viability (% of control): at the top concentration
# From the text: PI: Beverly A. Mock Ph.D.
# Laboratory of Cancer Biology and Genetics,
# Center for Cancer Research, National Cancer Institute,
# National Institute of Health, Bethesda, Maryland
# Drug resistance and disease progression are common in multiple myeloma (MM) patients, underscoring the need for new therapeutic combinations. […] We hypothesized that effective combinations would reduce MYC expression and enhance p16 activity. […] These preclinical data identify potentially useful drug combinations for evaluation in drug-resistant MM and reveal potential mechanisms of combined drug sensitivity.
# Described herein is the primary MIPE qHTS used to cherrypick compounds. Validated compounds were then further tested for potential synergistic activiy.
# [1] Peat TJ, Gaikwad SM, Dubois W, Gyabaah-Kessie N, Zhang S, Gorjifard S, Phyo Z, Andres M, Hughitt VK, Simpson RM, Miller MA, Girvin AT, Taylor A, Williams D, D'Antonio N, Zhang Y, Rajagopalan A, Flietner E, Wilson K, Zhang X, Shinn P, Klumpp-Thomas C, McKnight C, Itkin Z, Chen L, Kazandijian D, Zhang J, Michalowski AM, Simmons JK, Keats J, Thomas CJ, Mock BA. Drug combinations identified by high-throughput screening promote cell cycle transition and upregulate Smad pathways in myeloma. Cancer Lett. 2023 Aug 1;568:216284. doi: 10.1016/j.canlet.2023.216284. Epub 2023 Jun 24. PMID: 37356470; PMCID: PMC10408729.
# SEQUENCE No. (e.g., 1, 2, 3, etc.); […] (e.g., Cells, Incubation, Reagent, etc.); VALUE and DESCRIPTION.
# 1; Cells; 5 uL; white, solid bottom 1536-well Greiner assay plate.
# 2; Compounds; 23 nL; Kalypsis pin tool (Wako USA) equipped with a 1536-well pin head to transfer to the assay plates.
# 3; Incubation; 48 hours; 37C incubation.
# 4; Reagent;5uL; CellTiter Glo (Promega).
# 5; Detector; 425V; Luminescence; Viewlux PerkinElmer.
# NOTES (numbers refer to Sequence numbers above)
# 1. The cell-based screening methods employed in this study were like those previously published. Briefly, the corresponding myeloma cell lines were screened in 1,536-well plates with 500 cells, 5-uL per well for inhibition of cell viability (assessed by measuring ATP levels with CellTiterGlo).
# 2. NCATS MIPE 4.0 library of approved and investigational drugs were added using the Kalypsis pin tool. Wells treated with DMSO only for 100% viability and media only for 0% viability were used as controls.
# 3. The assay plates were covered and incubated for 48 hours in a 37C, 5% CO2 incubator with controlled humidity.
# 4. After 48 hours, CellTilter-GloTM luminescent substrate mix (Promega) reagent was added to the assay plate and plates we incubated for 5 min at room temperature.
# 5. Signal was measured as median relative luminescence units on a ViewLux (PerkinElmer) multiplate reader.
# [1] Heske CM, Davis MI, Baumgart JT, Wilson K, Gormally MV, Chen L, Zhang X, Ceribelli M, Duveau DY, Guha R, Ferrer M, Arnaldez FI, Ji J, Tran HL, Zhang Y, Mendoza A, Helman LJ, Thomas CJ. Matrix Screen Identifies Synergistic Combination of PARP Inhibitors and Nicotinamide Phosphoribosyltransferase (NAMPT) Inhibitors in Ewing Sarcoma. Clin Cancer Res. 2017 Dec 1;23(23):7301-7311. doi: 10.1158/1078-0432.CCR-17-1121. Epub 2017 Sep 12. PMID: 28899971; PMCID: PMC6636827.
# Potency is the fitted concentration of half-maximal effect.
Structure (SMILES),viability (% of control),Potency
COc1ccc(C2CNC(=O)C2)cc1OC1CCCC1 (stereo not given),115%,–
Cc1cnc(C(=O)NCCc2ccc(S(=O)(=O)NC(=O)NC3CCCCC3)cc2)cn1,–,14.8 µM (active)
O=C1Cc2cc(CCN3CCN(c4nsc5ccccc45)CC3)c(Cl)cc2N1,–,18.7 µM (active)
CC(C)(Oc1ccc(C2CC2(Cl)Cl)cc1)C(=O)O (stereo not given),128% [at 92.2 µM],–
COc1cc2nc(N3CCN(C(=O)C4COc5ccccc5O4)CC3)nc(N)c2cc1OC (stereo not given),–,18.7 µM (active)
O=C1N(c2ccccc2)c2ccccc2C1(Cc1ccncc1)Cc1ccncc1,–,20.9 µM (active)
CCc1cccc2c3c([nH]c12)C(CC)(CC(=O)O)OCC3 (stereo not given),127%,–
NC(=O)NO,–,3.32 µM (active)
Cc1ccccc1N1C(=O)c2cc(S(N)(=O)=O)c(Cl)cc2NC1C (stereo not given),97.8%,–
Cn1c(=O)c2c(ncn2C)n(C)c1=O,106%,–
COc1ccc2c(c1)c(CC(=O)O)c(C)n2C(=O)c1ccc(Cl)cc1,101%,–
CCC1(c2ccccc2)C(=O)NCNC1=O,–,2.96 µM (active)
CN1C(C(=O)Nc2ccccn2)=C(O)c2ccccc2S1(=O)=O,121%,–
Cc1cn([C@H]2C[C@H](N=[N+]=[N-])[C@@H](CO)O2)c(=O)[nH]c1=O,–,20.9 µM (active)
O=c1c(-c2ccc(O)cc2)coc2cc(O)cc(O)c12,88.4%,–
C[C@@H]1CC(=O)NN=C1c1ccc(NN=C(C#N)C#N)cc1,–,14.8 µM (active)
NCCc1cnc[nH]1,126%,–
COc1ccc2[nH]cc(CCNC(C)=O)c2c1,117%,–
CN(C)C(=N)N=C(N)N,108%,–
COc1cc2nc(N3CCN(C(=O)c4ccco4)CC3)nc(N)c2cc1OC,–,10.5 µM (active)

Structure (SMILES),viability (% of control),Potency
CCOC(=O)c1ncn2c1CN(C)C(=O)c1cc(F)ccc1-2,107%,–
CC(C)NCC(O)COc1ccc(CCOCC2CC2)cc1 (stereo not given),92.5%,–
COc1ccccc1N1CCN(CC(O)COc2cccc3ccccc23)CC1 (stereo not given),109%,–
O=C(c1ccc(F)cc1)C1CCN(CCn2c(=O)[nH]c3ccccc3c2=O)CC1,90.5%,–
Nc1nc2c(ncn2COC(CO)CO)c(=O)[nH]1,–,23.5 µM (active)
Cn1c(=O)c2[nH]cnc2n(C)c1=O,114%,–
Cc1ccc(C(=O)Nc2ccc(S(=O)(=O)O)c3cc(S(=O)(=O)O)cc(S(=O)(=O)O)c23)cc1NC(=O)c1cccc(NC(=O)Nc2cccc(C(=O)Nc3cc(C(=O)Nc4ccc(S(=O)(=O)O)c5cc(S(=O)(=O)O)cc(S(=O)(=O)O)c45)ccc3C)c2)c1,–,5.9 µM (active)
CN(C)CCOC(c1ccccc1)c1ccccc1,–,7.43 µM (active)
CC[N+](CC)(CC)CCOc1cccc(OCC[N+](CC)(CC)CC)c1OCC[N+](CC)(CC)CC,85.8%,–
CCC1(C)CC(=O)NC1=O (stereo not given),122%,–
CC1(C)O[C@H]2CC(=O)OC[C@]23[C@H]2CC[C@@]4(C)[C@H](c5ccoc5)OC(=O)[C@H]5O[C@]54[C@]2(C)C(=O)C[C@@H]13,123%,–
NCCS(=O)(=O)O,110%,–
CCN1CCCC1CNC(=O)c1cc(S(=O)(=O)CC)c(N)cc1OC (stereo not given),131%,–
CC[C@@]1(O)C(=O)OCc2c1cc1n(c2=O)Cc2cc3c(CN(C)C)c(O)ccc3nc2-1,–,0.662 µM (active)
COC(=O)Nc1nc2ccc(C(=O)c3cccs3)cc2[nH]1,–,0.0235 µM (active)
CNCCCC12CCC(c3ccccc31)c1ccccc12,–,23.5 µM (active)
CN(Cc1cnc2nc(N)nc(N)c2n1)c1ccc(C(=O)N[C@@H](CCC(=O)O)C(=O)O)cc1,–,0.187 µM (active)
CC#C[C@]1(O)CC[C@H]2[C@@H]3CCC4=CC(=O)CCC4=C3[C@@H](c3ccc(N(C)C)cc3)C[C@@]21C,–,0.833 µM (active)
CN1CCC(=C2c3ccccc3CC(=O)c3sccc32)CC1,–,11.8 µM (active)
CN(C)CCC=C1c2ccccc2C=Cc2ccccc21,101%,–
